{"source": "ChEMBL document CHEMBL4513216", "about": "“Probing the Open Global Health Chemical Diversity Library for Multistage-Active Starting Points for Next-Generation Antimalarials” (ACS Infect Dis, 2020)", "note": "Among all 69,000 compounds or so, about 8,600 (12%) showed an effect of 50% or more. For the sample, strong results were picked, then their nearest neighbours and some compounds at random.", "data": [{"system": "Plasmodium berghei", "experiment": "Screen against P. berghei liver stage (PbLuc), transformed with Luciferase, at 10uM", "type": "functional, HepG2", "details": "tested at 10 uM", "units": {"INHIBITION": "%"}, "values": [{"smiles": "CS(=O)(=O)N1CCN(Cc2cccs2)CC(C(N)=O)C1", "note": "(stereo not given)", "INHIBITION": 8.72}, {"smiles": "CCc1nc(NCCn2cccn2)c2c(n1)c(C)nn2C", "INHIBITION": 19.3}, {"smiles": "O=C(c1ccc(=O)[nH]n1)N1CCc2ccccc21", "INHIBITION": 38.8}, {"smiles": "Cc1cccc(N2CC(c3nnc(N)s3)CC2=O)c1", "note": "(stereo not given)", "INHIBITION": 35}, {"smiles": "Cc1cc(Br)ccc1C(=O)Nc1c(C(N)=O)n[nH]c1C", "INHIBITION": 3.87}, {"smiles": "CCn1cc(S(=O)(=O)NCC(c2ccccc2)N2CCOCC2)c(C)n1", "note": "(stereo not given)", "INHIBITION": 8.335}, {"smiles": "CCS(=O)(=O)N1CCc2ccc(NC(=O)NC3CCCCC3)cc21", "INHIBITION": 8.41}, {"smiles": "COC(=O)c1ccc(C)c(N2CCNC2=O)c1", "INHIBITION": 34}, {"smiles": "COCCc1noc(CNC2CCCN(c3cccnn3)C2)n1", "note": "(stereo not given)", "INHIBITION": 21.8}, {"smiles": "COCC(=O)N1CCc2nc(NC(C)C)nc(NC(C)C)c2CC1", "INHIBITION": 48.4}, {"smiles": "COCCn1ccnc1C1CCCN(C(=O)CSc2nnc(C)o2)C1", "note": "(stereo not given)", "INHIBITION": 20.9}, {"smiles": "Cn1ccc2c(C(=O)NCCCS(C)(=O)=O)cccc21", "INHIBITION": 9.16}, {"smiles": "CCCc1c(C2CCOC(C)(C)C2)nc(N)c(C#N)c1-c1cnn(C)c1", "note": "(stereo not given)", "INHIBITION": 4.15}, {"smiles": "Cc1ncc2c(c1-c1noc(-c3cscn3)n1)CCNC2", "INHIBITION": 58.8}, {"smiles": "Cc1cc(C)n(CC(C)Nc2nc(C)nc3c2CCNC3)n1", "note": "(stereo not given)", "INHIBITION": -9.18}, {"smiles": "c1cncc(N2CCCC3(CCN(CCN4CCCC4)CC3)C2)c1", "INHIBITION": -26.1}, {"smiles": "Cc1nc(C2CCCN(C(=O)COCc3ccccc3)C2)no1", "note": "(stereo not given)", "INHIBITION": 21.5}, {"smiles": "CCC[C@H]1CN(Cc2ccc3c(c2)OCCO3)C[C@@H]1NC(=O)COC", "INHIBITION": 37.6}, {"smiles": "O=C(NCCc1c[nH]cn1)c1ccc(S(=O)(=O)NC2CCCC2)cc1", "INHIBITION": 7.65}, {"smiles": "COc1cc(OC)cc(C2NC(=O)CN2Cc2ccc(Br)cc2)c1", "note": "(stereo not given)", "INHIBITION": 45.6}, {"smiles": "O=C(c1cccs1)N1CCCC2(COCCN(c3cccnc3)C2)C1", "note": "(stereo not given)", "INHIBITION": 67.2}, {"smiles": "CN(C)CCNC(=O)c1noc2c1CN(C(=O)N(C)C)CC2", "INHIBITION": 28.2}, {"smiles": "Cn1nc(Cn2ccnc2)c2c1CN(C(=O)c1ccoc1)C2", "INHIBITION": 47.4}, {"smiles": "CN1C[C@@H](O)[C@]2(CCN(C(=O)c3ccccc3)C2)S1(=O)=O", "INHIBITION": 8.61}, {"smiles": "c1ccc(-c2nnc(C3CCCN(CC4CCCCC4)C3)o2)nc1", "note": "(stereo not given)", "INHIBITION": 7.52}, {"smiles": "CN(CCc1ccccn1)C(=O)Cn1cc(-c2ccccc2)nn1", "INHIBITION": 6.23}, {"smiles": "CCN1CCC12CCN(C(=O)c1ccsc1)C2", "note": "(stereo not given)", "INHIBITION": -30}, {"smiles": "O=C(Cc1cccnc1)N1CCC2(CC1)CCN(C1CCOCC1)CC2", "INHIBITION": 8.44}, {"smiles": "O=C(c1ccc[nH]1)N1CCc2c(cccc2S(=O)(=O)N2CCOCC2)C1", "INHIBITION": 22.2}, {"smiles": "CN(C)CCN(Cc1ccc(F)cc1)C(=O)c1ccn(C)c(=O)c1", "INHIBITION": 39.1}, {"smiles": "CNS(=O)(=O)CCCN(C)Cc1cc(C)ccc1OC", "INHIBITION": 59.1}, {"smiles": "CCN(CC)Cc1ccc(C(=O)NC2CCc3cc(Cl)ccc32)o1", "note": "(stereo not given)", "INHIBITION": 50.5}, {"smiles": "O=C(c1ccc(Cl)cc1)N1CCC(N2CCOC2=O)CC1", "INHIBITION": 41.6}, {"smiles": "CN1CC2(CCN(C(=O)CCCOCc3ccccc3)C2)OC1=O", "note": "(stereo not given)", "INHIBITION": 12.4}, {"smiles": "O=C(NC[C@H]1OC[C@@H](NC2COC2)[C@@H]1O)c1ccccc1", "INHIBITION": 5.58}, {"smiles": "O=C(O)Cc1nc2nccc(-c3ccc(F)cc3)n2n1", "INHIBITION": 11.5}, {"smiles": "COc1ccc2c(c1)CCCN2C(=O)c1cccc(N(C)C)c1", "INHIBITION": 87.9}, {"smiles": "CCOc1ccc2nc(CN3CCOC(CN)C3)ccc2c1", "note": "(stereo not given)", "INHIBITION": 24.8}, {"smiles": "CCc1ccc(-c2cc(C(F)(F)F)nc(N3CCC(N)CC3)n2)cc1", "INHIBITION": 91.4}, {"smiles": "Cc1cccc(C(C(=O)N(C)Cc2ccon2)N(C)C)c1", "note": "(stereo not given)", "INHIBITION": 25.9}, {"smiles": "CCn1ccnc1CN1CCN(CCc2ccncc2)CC1C", "note": "(stereo not given)", "INHIBITION": 24.7}, {"smiles": "CNS(=O)(=O)c1cccc(C(C)NCc2cccc(O)c2)c1", "note": "(stereo not given)", "INHIBITION": 50.8}, {"smiles": "CCCS(=O)(=O)NCc1cccnc1Oc1ccc(C)c(F)c1F", "INHIBITION": 50.3}, {"smiles": "Cc1nc(C)n(CC2CCCN(c3ncnc4c3CCC4)C2)n1", "note": "(stereo not given)", "INHIBITION": 80.8}, {"smiles": "c1cncc(CO[C@H]2CO[C@@]3(CCN(Cc4ccoc4)C3)C2)c1", "INHIBITION": -0.79}, {"smiles": "CSc1nccc(N2CCC3(CCCN(CCc4ccccc4)C3)C2)n1", "note": "(stereo not given)", "INHIBITION": 85.2}, {"smiles": "Fc1ccc(N2CCOC(Cc3cccnc3)C2)cc1", "note": "(stereo not given)", "INHIBITION": 7.52}, {"smiles": "CC(C)n1nnc(CC(=O)NCC2(c3ccccc3F)CCOCC2)n1", "INHIBITION": 27.05}, {"smiles": "Cc1noc(C)c1CN(C)C(=O)NC1CCC(O)CC1", "note": "(stereo not given)", "INHIBITION": 40.15}, {"smiles": "Cc1cnn(CC(C)NCc2ccc(OCc3cccnc3)cc2)c1", "note": "(stereo not given)", "INHIBITION": 58.5}, {"smiles": "CC(C)c1nnc(CN2CC(n3cccn3)C2)o1", "INHIBITION": -145}, {"smiles": "CC(=O)N1CCCN(C(=O)C(C)n2cncn2)CC1", "note": "(stereo not given)", "INHIBITION": 10}, {"smiles": "CC(C)CCC(=O)N1CCN(C(=O)c2ccc3nccn3c2)CC1", "INHIBITION": 24.2}, {"smiles": "CCN1CC(=O)c2sc(NC(C)C)nc2C1", "INHIBITION": 23.4}, {"smiles": "CCN1CCO[C@@H]2CN(S(=O)(=O)c3cccs3)CC[C@@H]2C1", "INHIBITION": 15.6}, {"smiles": "COC1CCN(c2cc(C(C)C)nc3ccnn23)C1", "note": "(stereo not given)", "INHIBITION": 7.6}, {"smiles": "O=c1cc2c(nn1CN1CCN(c3ccccc3)CC1)CCC2", "INHIBITION": 16.6}, {"smiles": "CC(CCCC(C)(C)O)Nc1ccc(-c2nccn2C)nn1", "note": "(stereo not given)", "INHIBITION": 60.4}, {"smiles": "N#Cc1c(N2CCCCC2)nsc1-c1cccnc1", "INHIBITION": -0.621}, {"smiles": "Cc1c(C(=O)N(CCN(C)C)Cc2ccccn2)oc2ccccc12", "INHIBITION": 63.7}, {"smiles": "Fc1ccc(CN2CC[C@H]3O[C@@H](COCc4cccnc4)CC[C@H]32)cc1", "INHIBITION": 39.2}, {"smiles": "COc1c(CNCc2cccc(C(=O)N(C)C)c2)c(C)nn1C", "INHIBITION": -29.8}, {"smiles": "CC(C)n1c2ccccc2c2c1cc(C(=O)O)n2C(=O)N(C)C", "INHIBITION": 57.5}, {"smiles": "CC1(C)C[C@H](CCNC(=O)c2ccncc2)c2ccccc2O1", "INHIBITION": 27.8}, {"smiles": "CCSC(C)C(=O)N1CCC(c2nn(C)c(=O)n2-c2ccccc2)CC1", "note": "(stereo not given)", "INHIBITION": 63.7}, {"smiles": "CS(=O)(=O)N1CCC[C@]2(C[C@@H](Oc3ncccc3F)CO2)C1", "INHIBITION": 26.2}, {"smiles": "CC(C)n1nc2c(cc1=O)CN(CCOc1ccccc1C#N)CC2", "INHIBITION": 12.7}, {"smiles": "CCOC(=O)[C@]12CCCN(Cc3nccs3)C[C@H]1CN(CCN(C)C)C2", "INHIBITION": 15.1}, {"smiles": "CN1CCN(C(=O)[C@@H]2CC[C@@H]3[C@@H](CCN3c3ncccn3)O2)CC1", "INHIBITION": 34.6}, {"smiles": "C[C@H]1C[C@H]2CN(S(=O)(=O)c3ccc(F)cc3)CC[C@@H]2O1", "INHIBITION": -1.12}]}]}
